Drawing on PubChem BioAssay, this text covers composite z-score, z-score and composite Z-score for six compounds.

Activity calls are given as the source filed them.

For test [1], the system named is Human papillomavirus type 1a protein E7 (residues 44-93). Description: small molecules binding HPV E7 44-93 – biochemical, small-molecule microarray, residues 44-93, 635 nm fluorescence, primary screen (AID 1108).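 Note: E7 fragment applied at 1 µg/mL in TBST for 1 h at 4 C; score combines spot fluorescence with its signal to noise ratio.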 The following applies: fluorescence 635 nm, higher = more signal.
Test [2] is described as follows: hepatitis C replication reporter changes, two-sided – Huh7 cells, luciferase reporter, HCV replication inhibitor project, primary screen (AID 1109).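 Note: huh7 hepatoma cells harbouring a luciferase neomycin HCV replicon reporter; luciferase luminescence as measure of HCV replicon replication; test concentration not given here.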 The following applies: Huh7 HCV replicon luciferase reporter, 48 h; higher = more signal. Background: A reporter such as luciferase makes a cellular process visible.
In test [3] the target is Left-right determination factor 2 (Homo sapiens) (UniProt O00292). Description: small molecules binding LEFTY2 protein – biochemical, small-molecule microarray, 635 nm fluorescence scan, primary screen (AID 1110). The following applies: higher = more signal.
Left-right determination factor 2 (Homo sapiens), sequence (O00292 whole entry, looked up): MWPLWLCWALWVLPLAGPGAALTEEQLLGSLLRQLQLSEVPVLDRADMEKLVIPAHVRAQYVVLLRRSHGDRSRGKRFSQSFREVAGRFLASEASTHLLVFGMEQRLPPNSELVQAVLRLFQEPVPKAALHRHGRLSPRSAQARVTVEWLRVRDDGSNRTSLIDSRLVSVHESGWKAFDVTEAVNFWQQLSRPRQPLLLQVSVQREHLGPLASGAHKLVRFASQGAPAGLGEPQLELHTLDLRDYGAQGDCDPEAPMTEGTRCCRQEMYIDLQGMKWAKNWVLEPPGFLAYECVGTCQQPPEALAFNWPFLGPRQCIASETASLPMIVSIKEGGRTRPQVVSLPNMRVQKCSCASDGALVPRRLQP
The target of test [4] is Calmodulin-1 (Homo sapiens) (UniProt P0DP23). Put plainly: small molecules binding calmodulin-1 with EGTA – biochemical, small-molecule microarray, Cy5-labelled CALM1, profiling panel (AID 1111).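 Note: labelled calmodulin applied in Tris saline Tween buffer holding calcium plus EGTA and DTT.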 The following applies: Cy5-CALM1 binding fluorescence, higher = more signal.
Test [5] shares this target. Put plainly: small molecules binding Ca-loaded calmodulin-1 – biochemical, small-molecule microarray, Cy5-labelled CALM1, plus calcium, artefact control for SMM control-protein annotation, profiling panel (AID 1112).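 Note: score merges spot fluorescence with signal to noise from triplicate slides.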 The following applies: Cy5-CALM1 binding fluorescence, higher = more signal.
The nature of test [6]: probe aWnt5a binding to arrayed compounds – biochemical, biotinylated probe, 635/667 nm fluorescence, primary screen (AID 1113).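 Note: score merges 667 nm fluorescence intensity with signal-to-noise per printed feature.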 The following applies: small-molecule microarray, higher = more signal.
Test [7] can be described thus: probe aShh binding to arrayed compounds – biochemical, biotinylated probe, 635/667 nm fluorescence, primary screen (AID 1114).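 Note: probe is biotin-labelled aShh protein from a stem cell growth factor screen; measures binding of labelled protein to compounds printed on the slide; score merges feature fluorescence at 667 nm with signal-to-noise.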 The following applies: small-molecule microarray, higher = more signal.
A short description of test [8]: probe aNog binding to arrayed compounds – biochemical, biotinylated probe, 635/667 nm fluorescence, primary screen (AID 1115).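 Note: probe is biotinylated aNog protein used at 0.15 µg/mL for 1 h at 4 C; z-score combines 667 nm fluorescence of each spot with its signal to noise.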 The following applies: small-molecule microarray, higher = more signal.
In test [9] the target is Torsin-1A-interacting protein 1 (Homo sapiens) (UniProt Q5JTV8). Description: compound microarray binding of lysate hLAP1 – cell lysate, small-molecule microarray, COS7 lysate, 635/667 nm fluorescence, primary screen (AID 1116). The following applies: 635 nm fluorescence, higher = more signal.
Torsin-1A-interacting protein 1 (Homo sapiens), sequence (Q5JTV8 whole entry, looked up): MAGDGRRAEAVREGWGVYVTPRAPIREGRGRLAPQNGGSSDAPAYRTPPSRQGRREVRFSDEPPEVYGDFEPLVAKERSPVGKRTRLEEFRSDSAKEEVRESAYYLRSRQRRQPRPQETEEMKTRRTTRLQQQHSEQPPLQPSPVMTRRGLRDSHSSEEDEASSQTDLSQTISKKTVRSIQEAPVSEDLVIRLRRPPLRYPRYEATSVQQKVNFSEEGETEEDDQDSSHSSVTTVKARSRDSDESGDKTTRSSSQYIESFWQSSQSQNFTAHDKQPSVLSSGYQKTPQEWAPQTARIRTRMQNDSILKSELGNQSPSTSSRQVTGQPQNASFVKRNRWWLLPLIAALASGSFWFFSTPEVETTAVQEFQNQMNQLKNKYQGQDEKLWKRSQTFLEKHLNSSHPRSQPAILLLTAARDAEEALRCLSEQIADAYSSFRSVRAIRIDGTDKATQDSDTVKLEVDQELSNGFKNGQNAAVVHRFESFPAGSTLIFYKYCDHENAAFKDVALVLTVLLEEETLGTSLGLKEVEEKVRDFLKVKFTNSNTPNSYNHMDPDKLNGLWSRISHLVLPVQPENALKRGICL
Test [10] deals with Alpha-bungarotoxin (Bungarus multicinctus) (UniProt P60615). Put plainly: compounds binding labelled alpha-BTX control protein – biochemical, small-molecule microarray, Alexa647 label, 635/667 nm fluorescence, artefact control for SMM control protein annotation, profiling panel (AID 1117). The following applies: alpha-BTX-A647 binding fluorescence, higher = more signal.
Alpha-bungarotoxin (Bungarus multicinctus), sequence (P60615 whole entry, looked up): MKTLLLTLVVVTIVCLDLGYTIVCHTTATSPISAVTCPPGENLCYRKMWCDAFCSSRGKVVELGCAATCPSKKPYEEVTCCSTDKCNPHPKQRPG
The target of test [11] is Albumin (Bos taurus) (UniProt P02769). Put plainly: compounds binding labelled BSA control protein – biochemical, small-molecule microarray, Alexa647 label, 635/667 nm fluorescence, artefact control for SMM control protein annotation, profiling panel (AID 1118).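 Note: score merges 667 nm emission intensity and signal-to-noise per printed compound spot.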 The following applies: BSA-A647 binding, fluorescence 635 nm, higher = more signal.
Albumin (Bos taurus), sequence (P02769 whole entry, looked up): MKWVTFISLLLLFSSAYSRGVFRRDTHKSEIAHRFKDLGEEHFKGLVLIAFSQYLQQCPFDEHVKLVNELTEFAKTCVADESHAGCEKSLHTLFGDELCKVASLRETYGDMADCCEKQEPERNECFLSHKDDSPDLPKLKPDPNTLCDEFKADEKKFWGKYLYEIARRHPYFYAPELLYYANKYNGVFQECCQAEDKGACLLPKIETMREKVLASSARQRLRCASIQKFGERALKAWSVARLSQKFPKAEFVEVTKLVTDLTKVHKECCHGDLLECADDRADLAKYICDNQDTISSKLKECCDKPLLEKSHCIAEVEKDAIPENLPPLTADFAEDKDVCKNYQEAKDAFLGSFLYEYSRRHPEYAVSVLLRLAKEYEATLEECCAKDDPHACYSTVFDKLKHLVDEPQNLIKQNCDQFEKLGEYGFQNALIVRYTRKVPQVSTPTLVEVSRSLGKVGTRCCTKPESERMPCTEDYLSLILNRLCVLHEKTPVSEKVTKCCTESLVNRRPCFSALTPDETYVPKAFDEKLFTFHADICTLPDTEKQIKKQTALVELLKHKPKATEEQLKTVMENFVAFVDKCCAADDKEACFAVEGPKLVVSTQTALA
Test [12] is described as follows: probe aXIP binding to arrayed compounds – biochemical, NeuroSMM set, 635/667 nm fluorescence, primary screen (AID 1119).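 Note: probe is the protein aXip251-270 applied at 1 µg/mL to compound-printed slides; binding of probe to printed compounds measured as 667 nm fluorescence plus signal to noise.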 The following applies: small-molecule microarray, higher = more signal, called active from +8 up or from −8 down.
The nature of test [13]: probe aNOTCH3 binding on compound microarray – biochemical, small-molecule microarray, 635/667 nm fluorescence, primary screen (AID 1120).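 Note: probe is a biotin-tagged antibody raised against NOTCH3 rather than NOTCH3 protein; score merges spot fluorescence near 667 nm with spot signal to noise.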 The following applies: higher = more signal.
Test [14] can be described thus: probe aNOTCH2 binding on compound microarray – biochemical, small-molecule microarray, 635/667 nm fluorescence, primary screen (AID 1121).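 Note: score merges feature fluorescence read at 667 nm with its signal to noise.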 The following applies: higher = more signal.
For test [15], the target named is Carbonic anhydrase 2 (Homo sapiens) (UniProt P00918). Put plainly: compounds binding carbonic anhydrase 2 – biochemical, small-molecule microarray, Alexa647-labelled CAII, profiling panel (AID 1122). The following applies: CAII-A647 binding fluorescence, higher = more signal.
A short description of test [16]: COS7 lysate on small-molecule microarray, probe aHis, 635 nm (AID 1123).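 Note: z-score combines 667nm fluorescence intensity with signal-to-noise per printed compound spot.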 The following applies: COS7 cell lysate, fluorescence, higher = more signal.
The nature of test [17]: probe aLAP1 signal on lysate-treated microarray – cell lysate, small-molecule microarray, COS7 lysate, primary screen (AID 1124).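 Note: lysate comes from COS7 cells expressing LAP1 and is applied at 0.3 µg/mL; score merges spot fluorescence near 667 nm with signal-to-noise over triplicate slides.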 The following applies: probe aLAP1, fluorescence, higher = more signal.
Test [18] relates to Sam68 (KHDRBS1). Put plainly: compounds binding KHDRBS1 protein – biochemical, small-molecule microarray, 635 nm fluorescence, primary screen (AID 1125).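 Note: score merges 667 nm channel intensity with signal to noise over triplicate slides.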 The following applies: higher = more signal.
Test [19] has as its system Chordin-like protein 2 (CHRDL2). Put plainly: compounds binding chordin-like 2 – biochemical, small-molecule microarray, 635 nm fluorescence, primary screen (AID 1126).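 Note: printed compound slides probed with Chrdl2 protein at 4 µg/mL for 1 h at 4 C; score merges 667 nm emission intensity with signal to noise over three replicate slides.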 The following applies: fluorescence 635 nm, higher = more signal.
Test [20] deals with Concanavalin-A (Canavalia ensiformis) (UniProt P02866). Description: compounds binding concanavalin A lectin – biochemical, small-molecule microarray, Alexa647 label, 635 nm, artefact control for SMM control protein annotation, primary screen (AID 1127).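 Note: z combines 667 nm emission intensity with signal-to-noise across three replicate slides.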 The following applies: ConA-A647 binding fluorescence, higher = more signal.
Concanavalin-A (Canavalia ensiformis), sequence (P02866 whole entry, looked up): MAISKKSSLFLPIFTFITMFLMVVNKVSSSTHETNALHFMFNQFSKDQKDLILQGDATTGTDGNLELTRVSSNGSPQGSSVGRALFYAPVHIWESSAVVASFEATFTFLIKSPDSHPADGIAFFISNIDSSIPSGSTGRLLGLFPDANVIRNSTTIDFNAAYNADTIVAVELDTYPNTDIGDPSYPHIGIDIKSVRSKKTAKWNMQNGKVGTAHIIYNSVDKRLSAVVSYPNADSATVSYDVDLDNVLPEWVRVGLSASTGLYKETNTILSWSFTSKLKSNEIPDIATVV

In the case of `COCCNC(=O)OCC1CCCC2(CC(OC(=O)NCc3cccc4ccccc34)CC(CCC(=O)N[C@@H](C)C(=O)OC)O2)O1` (stereo not given in full), the composite z-score in test [1] is 1.35; in test [3], 0.781; in [4], 0.171; in test [5], -0.62; in [6], -0.144; in [7], -0.0006. The composite z-score is -0.256 in test [8]; 0.002 in [9]; 0.801 in [10]; 0.0307 in test [11]; -0.0362 in [13]; -0.14 in test [14]. The composite z-score in test [15] is 0.262; in [16], 1.12; in [17], -0.107; in test [18], 1.3; in test [19], 0.665; in test [20], 1.03. Further, in test [2], the z-score was -0.942. Further, in test [12], the composite Z-score is 0.59 (inactive).

For the compound `COc1ccc(COC(=O)NN=C2C[C@@H](O)[C@@H](O)[C@@H]3[C@@H]4C(=O)N(c5cccc(Oc6ccccc6)c5)C(=O)[C@@H]4CC[C@H]23)cc1`, the composite z-score in test [1] is -0.0321; in [3], -0.35; in test [4], 0.0317; in test [5], 0.176; in [6], -0.215; in test [7], -0.2. The composite z-score in [8] was -0.336; in [9] it was 0.215; in test [10], 0.971; in test [11], 0.64; in [13], 0.0793; in test [14] it was -0.0665. For the same compound, the composite z-score in test [15] is -0.0831; in test [16] it was 0.852; in test [17] it was -0.0241; in test [18] it was -0.546; in test [19], -0.636; in [20], 0.433. In [2], this compound yielded a z-score of -1.46. Also, in test [12], the composite Z-score is -0.626 (inactive).

With `CON=C(C)CCN1CCc2nc(-c3ccccc3)c(-c3ccccc3)cc2C1`, the composite z-score is -0.539 in test [1]; -0.117 in test [3]; 0.709 in [4]; 0.0504 in test [5]; -0.219 in [6]; -0.0011 in test [7]. In addition, the composite z-score in [8] is 0.107; in [9], 0.0735; in test [10], -0.107; in test [11] it was 0.633; in [13], -0.132; in [14] it was -0.0829. Further, the composite z-score in [15] is -0.153; in test [16], -0.556; in test [17], 0.0881; in [18], -0.303; in test [19] it was 0.258; in [20], 1.13. The z-score in test [2] is -4.3. The composite Z-score in [12] was 0.837 (inactive).

`O=C1C=C[C@@H](O)[C@@H]2[C@@H]3C(=O)N(c4cccc(Oc5ccccc5)c4)C(=O)[C@@H]3CC[C@@H]12`: the composite z-score in test [1] was 0.242; in test [3], 0.594; in test [4], -0.203; in [5] it was -0.477; in [6], -0.152; in [7], -0.0626. In addition, the composite z-score is -0.381 in test [8]; 0.503 in [9]; 0.0671 in [10]; 0.0329 in test [11]; -0.132 in test [13]; -0.176 in [14]. Further, the composite z-score is -0.0169 in test [15]; -0.55 in [16]; -0.239 in test [17]; 0.184 in test [18]; 0.417 in test [19]; 0.19 in test [20]. The z-score in [2] was -2.07. For the same compound, the composite Z-score in test [12] was -0.554 (inactive).

Consider `CC(C)CON=C1[C@H]2CCn3c(=O)n(C)c(=O)n3[C@H]2[C@H](O)[C@@H]2O[C@H]12`, for which the composite z-score in test [1] is 0.274; in [3], 0.494; in [4], -0.0875; in [5], -0.609; in [6], -0.127; in test [7] it was 0.0796. Also, the composite z-score in test [8] was -0.232; in test [9] it was 0.18; in [10], 0.255; in [11], -0.0213; in test [13], 0.236; in [14], -0.139. In addition, the composite z-score in test [15] was -0.148; in test [16], -0.818; in test [17], 0.854; in test [18] it was 0.471; in [19], 0.783; in test [20], 0.328. For the same compound, the z-score in test [2] turned out to be 0.104. For the same compound, the composite Z-score in [12] was -0.483 (inactive).

For `C=CC[C@@H]1C=C[C@H](Oc2ccc(C)cc2)[C@@H](COC(=O)NCc2cccc3ccccc23)O1`, the composite z-score in test [1] is 0.286; in test [3] it was 0.129; in test [4], -0.716; in test [5], -0.547; in test [6] it was -0.0271; in test [7], -0.0793. Also, the composite z-score in [8] was -0.0496; in test [9], 0.0431; in test [10], -0.212; in test [11], 0.427; in test [13], -0.0328; in test [14] it was -0.127. Moreover, the composite z-score in test [15] was 0.023; in test [16] it was 0.502; in test [17] it was -0.106; in [18] it was -0.256; in test [19] it was 0.338; in test [20], -0.749. Besides, the z-score in [2] is -2.78. Moreover, the composite Z-score in test [12] is 0.339 (inactive).
